The panel holds about 83,000 compounds, 20% with a hit somewhere; the sample as a whole holds those more often.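 Method: cells in 96-well plates; compound added at one concentration; 48 h incubation; percent growth measured; values under 10 scored active.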 Activity calls are given as the source filed them.
Experiments:
Experiment in all cases: NCI-60 one-dose screen, 48 h (100 = growth as untreated, 0 = no growth, -100 = all killed)
Settings in all cases: 10 µM unless noted
NCI-H23 lung = system: NCI-H23 lung
NCI-H226 lung = system: NCI-H226 lung
NCI-H322M lung = system: NCI-H322M lung
HOP-62 NSCLC = system: HOP-62 NSCLC
NCI-H460 lung = system: NCI-H460 lung
HOP-92 NSCLC = system: HOP-92 NSCLC
NCI-H522 lung = system: NCI-H522 lung
A549/ATCC NSCLC = system: A549/ATCC NSCLC
786-0 renal = system: 786-0 renal
COLO 205 colon = system: COLO 205 colon
DU-145 prostate = system: DU-145 prostate
K-562 leukemia = system: K-562 leukemia
MALME-3M melanoma = system: MALME-3M melanoma
MDA-MB-231 breast = system: MDA-MB-231 breast
RXF 393 renal = system: RXF 393 renal
SF-268 CNS = system: SF-268 CNS
SF-295 CNS = system: SF-295 CNS
SF-539 CNS = system: SF-539 CNS
UACC-257 melanoma = system: UACC-257 melanoma
M14 melanoma = system: M14 melanoma

Measured: growth

COc1cc2oc(-c3cccc(C(=O)Nc4ccc5c(c4)OCO5)c3)cc(=O)c2c(O)c1OC
inactive: NCI-H23 lung 72.7% | NCI-H226 lung 78.5% | NCI-H322M lung 81% | HOP-62 NSCLC 60.4% | NCI-H460 lung 54.3% | HOP-92 NSCLC 73% | NCI-H522 lung 76% | A549/ATCC NSCLC 74.9% | 786-0 renal 64.3% | COLO 205 colon 94.8% | DU-145 prostate 80.4% | K-562 leukemia 94.5% | MALME-3M melanoma 88.1% | MDA-MB-231 breast 68.1% | RXF 393 renal 81.5% | SF-268 CNS 58.7% | SF-295 CNS 92.1% | SF-539 CNS 88.8% | UACC-257 melanoma 78.2% | M14 melanoma 89.7%

CN1C(=O)NC(c2ccc3c(c2)OCO3)C=C1c1ccccc1 (stereo not drawn)
inactive: NCI-H23 lung 96.3% | NCI-H226 lung 103% | NCI-H322M lung 92.4% | HOP-62 NSCLC 91.3% | NCI-H460 lung 97.6% | HOP-92 NSCLC 93.9% | NCI-H522 lung 80% | A549/ATCC NSCLC 91.1% | 786-0 renal 83% | COLO 205 colon 107% | DU-145 prostate 94.7% | K-562 leukemia 76.5% | MALME-3M melanoma 88.4% | MDA-MB-231 breast 102% | RXF 393 renal 91.2% | SF-268 CNS 95.6% | SF-295 CNS 98.6% | SF-539 CNS 98.1% | UACC-257 melanoma 98.5%

COc1cc(-c2csc(NC(=O)c3cc(F)cc(C(F)(F)F)c3)n2)cc(OC)c1OC
inactive: NCI-H23 lung 49.8% | NCI-H226 lung 27.7% | NCI-H322M lung 68% | HOP-62 NSCLC 39.3% | NCI-H460 lung 19.5% | HOP-92 NSCLC 51.2% | A549/ATCC NSCLC 64.4% | 786-0 renal 29.4% | COLO 205 colon 25.5% | DU-145 prostate 14.6% | MALME-3M melanoma 40.3% | MDA-MB-231 breast 56.5% | RXF 393 renal 11.8% | SF-268 CNS 42.4% | SF-295 CNS 38.1% | SF-539 CNS 26.8% | UACC-257 melanoma 58.6%
active: NCI-H522 lung -10.8% | K-562 leukemia 8.12%

COc1cc(/C=N/NC(=O)c2cnn3c2NC(c2ccccc2)C3)ccc1OCc1ccccc1 (stereo not drawn)
inactive: NCI-H23 lung 32.8% | NCI-H226 lung 40.2% | NCI-H322M lung 28.6% | NCI-H522 lung 19.1% | SF-268 CNS 19.6% | UACC-257 melanoma 18.5%
active: HOP-62 NSCLC -1.18% | NCI-H460 lung -54% | HOP-92 NSCLC 7.9% | A549/ATCC NSCLC -29.8% | 786-0 renal 0.422% | COLO 205 colon -2.34% | DU-145 prostate 6.15% | K-562 leukemia 3.64% | MALME-3M melanoma -20.5% | MDA-MB-231 breast 5.81% | RXF 393 renal -4.25% | SF-295 CNS -48.3% | SF-539 CNS -52.6%

Nc1c(C(=O)Nc2cccc3cnccc23)sc2nc3c(cc12)C(=O)CCC3
inactive: NCI-H23 lung 92.6% | NCI-H226 lung 92.7% | NCI-H322M lung 102% | HOP-62 NSCLC 90.5% | NCI-H460 lung 78.2% | HOP-92 NSCLC 80.5% | NCI-H522 lung 40.4% | A549/ATCC NSCLC 87.4% | 786-0 renal 91.3% | COLO 205 colon 108% | DU-145 prostate 103% | K-562 leukemia 46.3% | MALME-3M melanoma 88.3% | MDA-MB-231 breast 83.4% | RXF 393 renal 92.2% | SF-268 CNS 96.4% | SF-295 CNS 74.9% | SF-539 CNS 93.6% | UACC-257 melanoma 95.6% | M14 melanoma 74.6%

CCN(Cc1ccccc1)c1ccc(C=O)cc1
active: NCI-H226 lung 2.99%
inactive: NCI-H23 lung 96.3% | NCI-H322M lung 93.9% | HOP-62 NSCLC 108% | NCI-H460 lung 100% | HOP-92 NSCLC 81.9% | NCI-H522 lung 100% | A549/ATCC NSCLC 98.1% | 786-0 renal 102% | COLO 205 colon 113% | DU-145 prostate 110% | K-562 leukemia 93.3% | MALME-3M melanoma 117% | MDA-MB-231 breast 96.5% | RXF 393 renal 88.6% | SF-268 CNS 106% | SF-295 CNS 114% | SF-539 CNS 87.7% | UACC-257 melanoma 106% | M14 melanoma 102%

O=C(Cc1ccc(/C=C/C(=O)c2nccs2)cc1)Nc1ccccc1
inactive: NCI-H23 lung 97.3% | NCI-H226 lung 100% | NCI-H322M lung 100% | HOP-62 NSCLC 103% | NCI-H460 lung 103% | HOP-92 NSCLC 91.3% | NCI-H522 lung 78.5% | A549/ATCC NSCLC 88.8% | 786-0 renal 93.8% | COLO 205 colon 122% | DU-145 prostate 105% | K-562 leukemia 23.3% | MALME-3M melanoma 98.4% | MDA-MB-231 breast 94.8% | RXF 393 renal 103% | SF-268 CNS 95% | SF-295 CNS 97.1% | SF-539 CNS 99.9% | UACC-257 melanoma 88.6% | M14 melanoma 93.1%

COc1cc2cc(CN3CCN(c4nccc(-c5ccc6ccccc6c5)n4)CC3)c(=O)[nH]c2cc1OC
active: NCI-H460 lung -35.9% | A549/ATCC NSCLC 2.34%
inactive: NCI-H23 lung 97.3% | NCI-H226 lung 96.5% | NCI-H322M lung 98.4% | HOP-62 NSCLC 96.2% | HOP-92 NSCLC 98.4% | NCI-H522 lung 85.6% | 786-0 renal 32.7% | COLO 205 colon 80% | DU-145 prostate 74% | K-562 leukemia 13.6% | MALME-3M melanoma 103% | MDA-MB-231 breast 73.8% | RXF 393 renal 81.8% | SF-268 CNS 94% | SF-295 CNS 101% | SF-539 CNS 110% | UACC-257 melanoma 77% | M14 melanoma 109%

Cc1cnc(C(=O)Nc2nc3ccc(S(=O)(=O)Nc4ccc(C(C)(C)C)cc4)cc3[nH]2)cn1
active: NCI-H460 lung 1.67% | COLO 205 colon 6.64% | RXF 393 renal -13.9% | SF-539 CNS -33.6%
inactive: NCI-H23 lung 37.4% | NCI-H226 lung 31.3% | NCI-H322M lung 41.6% | HOP-62 NSCLC 42.5% | HOP-92 NSCLC 37.4% | NCI-H522 lung 24.4% | A549/ATCC NSCLC 21.6% | 786-0 renal 22.7% | DU-145 prostate 12.4% | K-562 leukemia 11.4% | MALME-3M melanoma 43.8% | MDA-MB-231 breast 30.6% | SF-268 CNS 48.1% | SF-295 CNS 21.9% | UACC-257 melanoma 59.1%

N=C(N)c1ccc(OCCCCCCCCCCOc2ccc(C(=N)N)cc2)cc1
active: NCI-H23 lung -69.5% | NCI-H226 lung -71.7% | NCI-H322M lung -99% | HOP-62 NSCLC -76.6% | NCI-H460 lung -88.6% | HOP-92 NSCLC -86.1% | NCI-H522 lung -75.8% | A549/ATCC NSCLC -85.4% | 786-0 renal -89.8% | COLO 205 colon -61.6% | DU-145 prostate -96.6% | K-562 leukemia -67.5% | MALME-3M melanoma -81.8% | MDA-MB-231 breast -91.7% | RXF 393 renal -82.8% | SF-268 CNS -81.3% | SF-295 CNS -82.4% | SF-539 CNS -87% | UACC-257 melanoma -69.7%

Cn1c2ccccc2c2c3c(c4c5ccccc5n(C)c4c21)C(=O)OC3
inactive: NCI-H23 lung 97.6% | NCI-H226 lung 80.9% | NCI-H322M lung 87.6% | HOP-62 NSCLC 90.8% | NCI-H460 lung 97.6% | HOP-92 NSCLC 95.6% | NCI-H522 lung 88.8% | A549/ATCC NSCLC 104% | 786-0 renal 102% | COLO 205 colon 107% | DU-145 prostate 104% | K-562 leukemia 94.2% | MALME-3M melanoma 109% | MDA-MB-231 breast 76.2% | RXF 393 renal 101% | SF-268 CNS 91.1% | SF-295 CNS 107% | SF-539 CNS 96.6% | UACC-257 melanoma 109% | M14 melanoma 103%

C=C(C)[C@@H]1CC[C@]2(C(=O)N3CCN(C)CC3)CC[C@]3(C)[C@H](CC[C@@H]4[C@@]5(C)CC[C@H](OCCC#N)C(C)(C)[C@@H]5CC[C@]43C)[C@@H]12
inactive: NCI-H23 lung 100% | NCI-H226 lung 89.4% | NCI-H322M lung 103% | HOP-62 NSCLC 108% | NCI-H460 lung 98.7% | HOP-92 NSCLC 93% | NCI-H522 lung 95.4% | A549/ATCC NSCLC 80% | 786-0 renal 22% | COLO 205 colon 50.3% | DU-145 prostate 92.5% | K-562 leukemia 16.2% | MALME-3M melanoma 118% | MDA-MB-231 breast 65.8% | RXF 393 renal 47.4% | SF-268 CNS 90.5% | SF-295 CNS 115% | SF-539 CNS 102% | UACC-257 melanoma 107% | M14 melanoma 107%

Cc1ccc(NC(=O)c2cc(-c3nc4ccccc4s3)c(=O)n(NS(=O)(=O)c3ccc(Cl)cc3)c2N)cc1
inactive: NCI-H23 lung 102% | NCI-H226 lung 80.6% | NCI-H322M lung 97.8% | HOP-62 NSCLC 106% | NCI-H460 lung 105% | HOP-92 NSCLC 103% | NCI-H522 lung 94.4% | A549/ATCC NSCLC 100% | 786-0 renal 101% | COLO 205 colon 114% | DU-145 prostate 107% | K-562 leukemia 100% | MALME-3M melanoma 112% | MDA-MB-231 breast 96.1% | RXF 393 renal 112% | SF-268 CNS 94.2% | SF-295 CNS 101% | SF-539 CNS 97.2% | UACC-257 melanoma 104%

N#Cc1cccc(-c2ccc3c(c2)NC(=O)/C3=C\c2ccc[nH]2)c1
active: COLO 205 colon 3.47%
inactive: NCI-H23 lung 34.2% | NCI-H226 lung 41.6% | NCI-H322M lung 45.5% | HOP-62 NSCLC 62.7% | NCI-H460 lung 22.4% | HOP-92 NSCLC 56.7% | NCI-H522 lung 28.7% | A549/ATCC NSCLC 86.5% | 786-0 renal 74.5% | DU-145 prostate 92.8% | K-562 leukemia 18.8% | MALME-3M melanoma 51.6% | MDA-MB-231 breast 33.5% | RXF 393 renal 73.3% | SF-268 CNS 95.6% | SF-295 CNS 78.7% | SF-539 CNS 71.8% | UACC-257 melanoma 67.6% | M14 melanoma 56.4%

CCCNC(=O)Oc1ccc(/C(=C(\C)c2ccccc2)c2ccc(OCCCN(C)C)cc2)cc1
active: UACC-257 melanoma 8.5%
inactive: NCI-H23 lung 75.6% | NCI-H226 lung 102% | NCI-H322M lung 81.2% | HOP-62 NSCLC 78.3% | NCI-H460 lung 75.1% | HOP-92 NSCLC 68.2% | NCI-H522 lung 79.6% | A549/ATCC NSCLC 70% | 786-0 renal 58.6% | COLO 205 colon 52.8% | DU-145 prostate 89.7% | K-562 leukemia 11.5% | MALME-3M melanoma 40.8% | MDA-MB-231 breast 59.4% | RXF 393 renal 71.1% | SF-268 CNS 71.8% | SF-295 CNS 64% | SF-539 CNS 63.9%
